Data from PubChem BioAssay.

experiment: compounds binding Alexa647 anti-His antibody – biochemical, small-molecule microarray, 635 nm fluorescence, artefact control for SMM control protein annotation, primary screen (AID 1128); settings: higher = more signal;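 also: score merges feature fluorescence with signal-to-noise for each printed compound spot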

Structure (SMILES)	composite z-score
COCCOC(=O)N1C(=O)[C@@]2(c3ccccc31)[C@H](c1ccc(O)cc1)N1[C@H](c3ccccc3)[C@H](c3ccccc3)OC(=O)[C@H]1[C@@H]2C(=O)Nc1nc2ccccc2s1	1.97
C=CCOC(=O)[C@H]1[C@@H]2C(=O)O[C@@H](c3ccccc3)[C@@H](c3ccccc3)N2[C@@H](c2ccc(OCCOC(=O)[C@H]3C[C@H]4C(=O)N[C@@H](CCCCN(C)C)C(=O)N4[C@H]3c3ccc(O)cc3)cc2)[C@]12C(=O)Nc1ccc(I)cc12	2.49
NC(=O)[C@@H]1[C@H]2C(=O)O[C@H](c3ccccc3)[C@H](c3ccccc3)N2[C@H](c2ccc(O)cc2)[C@@]12C(=O)Nc1ccccc12	-0.393
CC(C)C[C@@H]1NC(=O)[C@H](C(C)C)NC(=O)[C@@]23C(=O)N[C@@H](Cc4ccccc4)C2[C@H](C)[C@@]2(C)O[C@H]2C3/C=C/CC/C=C/CNC1=O (stereo partly drawn)	0.65
COC(=O)C(CC#Cc1ccc2c(c1)[C@]1(C(=O)N2)[C@H](c2ccc(OCCO)cc2)N2[C@H](c3ccccc3)[C@H](c3ccccc3)OC(=O)[C@H]2[C@@H]1C(=O)Nc1nc2ccccc2s1)C(=O)OC	1.6
O=C1NC(=O)C2C1C=CC(C(O)c1cc(C(F)(F)F)cc(C(F)(F)F)c1)N2Nc1ccccn1 (stereo not drawn)	0.191
Cc1ccc(S[C@]2(C(=O)NCCCN(C)C)CC(=O)N(Cc3cc(C(F)(F)F)cc(C(F)(F)F)c3)[C@@H]2c2ccc(CO)cc2I)cc1	0.336
C=C(C(=O)CC[C@@H](OC(=O)c1cccnc1)c1ccccc1OCCO)C(C)C	-0.242
